From PubChem BioAssay (NCI)
Compounds without any hit were thinned out: in the full panel of roughly 83,000, 20% have a hit.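 The endpoint reported here, percent growth, reads 100 for growth as untreated, 0 for no net growth and -100 for all cells dead.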 Activity calls are given as the source filed them. The calls were made as follows: active = growth percent below 10; inactive = the rest.

Tested on: HCT-116 colon
Assay: NCI-60 one-dose screen, 48 h (100 = growth as untreated, 0 = no growth, -100 = all killed)
Details: 10 µM unless noted

Row | SMILES | growth
1 | COc1ccc(/C=C/c2nc(-c3n[nH]c(=O)n3-c3ccccc3)c3ccccc3n2)cc1 | 104% (inactive)
2 | COc1ccc(-c2n[nH]nc2-c2csc3ccccc23)cc1OC | 22.4% (inactive)
3 | CSc1nc(-c2cccc(NC(=O)CCl)c2)c(C#N)c(=O)n1C | 7.55% (active)
4 | Cc1cc(C)c2nc3nc(C)cc(C)c3c(N)c2c1 | 13.9% (inactive)
5 | Cc1nn(-c2cc(=O)[nH]c3ccccc23)c(N)c1C#N | 107% (inactive)
6 | CCOC(=O)c1c(C(=O)OCC)c2cc(-c3ccn4c(C(=O)c5ccccc5)c(C(=O)OCC)c(C(=O)OCC)c4c3)ccn2c1C(=O)c1ccccc1 | 103% (inactive)
7 | CNC(=O)c1cc(Oc2ccc(NC(=O)Nc3ccc(Cl)c(SC)c3)c(F)c2)ccn1 | 30.8% (inactive)
8 | O=c1nc2oc3ccc4ccccc4c3cc-2s1 | 21.1% (inactive)
9 | CN(C)C(=S)N=Nc1c(O)[nH]c2ccccc12 | 3.73% (active)
10 | CC(=O)O[C@H]1CC[C@]2(C)[C@H]3CC=C4[C@@H]5CC(C)(C)CC[C@]5(C(=O)NCCNCCN)CC[C@@]4(C)[C@]3(C)CC[C@H]2C1(C)C | -91.2% (active)
11 | O=C1c2cc3c(cc2-c2c1c1ccc(F)cc1c(=O)n2CCCNCCO)OCO3 | -43.1% (active)
12 | COc1cc(/C=C/C(=O)c2c(C)oc3nc[nH]c(=O)c23)cc(OC)c1OC | 61.3% (inactive)
13 | COC[C@H](C)n1c(C2CCOCC2)nc2cnc3cc(-c4c(C)noc4C)c(OC)cc3c21 | 46.8% (inactive)
14 | Cn1cc(-c2nonc2-c2c[nH]c3ccc(F)cc23)c2cccnc21 | 90.9% (inactive)
15 | COc1cc2c(cc1-c1c(C)noc1C)ncc1nc(C3CCOCC3)n([C@H](C)COC(F)F)c12 | 40.4% (inactive)
16 | CC1=C[C@H]2c3c(c(O)c(O)c4oc5cc(O)ccc5c(=O)c34)[C@H](c3cc(O)c(O)c4oc5cc(O)ccc5c(=O)c34)[C@H]2C(C)(C)C1 | 1.38% (active)
17 | COc1cc(-c2nn(-c3ccc(Br)cc3)cc2C(=O)O)ccc1O | 97.9% (inactive)
18 | COc1cc(C2CC(=O)c3ccccc3N2)cc(OC)c1OC (stereo not given) | 104% (inactive)

Row | SMILES | growth
19 | CC1=NN(c2nc(-c3ccc(Cl)cc3)c(C#N)c(N3CCOCC3)n2)C(=O)C1 | 94.3% (inactive)
20 | COCCNc1ccc2c3c(cccc13)C(=O)N(CCN(C)C)C2=O | 10.9% (inactive)
21 | CCOC(=O)c1cc(C(=O)c2ccc(O)c(O)c2)n2ccc(-c3ccn4c(C(=O)c5ccc(O)c(O)c5)cc(C(=O)OCC)c4c3)cc12 | 98.2% (inactive)
22 | CCN=C1C=CC(=C(c2ccc(N)cc2)c2ccc(N(CC)CC)c(C)c2)C=C1 | -17.5% (active)
23 | COc1ccc(/C=C\c2cc(OC)c(OC)c(OC)c2)cc1OC(=O)c1cccc(Cn2cc(CCOC(=O)[C@H](N)Cc3cn(C)c4ccccc34)nn2)c1 | 3.68% (active)
24 | Cc1cc(N2CCSCC2)nc(NC2CCCC(Nc3ccnc4cc(Cl)ccc34)C2)n1 (stereo not given) | -65.6% (active)
25 | CSc1nc(NCCO)c(C#N)c(-c2cccc([N+](=O)[O-])c2)n1 | 96.1% (inactive)
26 | Cc1ccc(C2=NN3C(C2)c2cc(Br)ccc2OC32CCN(Cc3ccccc3)CC2)o1 (stereo not given) | 99.6% (inactive)
27 | COc1ccc(/C=C(\C#N)C(=O)Nc2cccc(Nc3nc(SC)nc(-c4cccc([N+](=O)[O-])c4)c3C#N)c2)cc1OC | 92.6% (inactive)
28 | CCN(CC)CCCCNc1c2ccc(Cl)cc2nc2ccc(OC)cc12 | -39.5% (active)
29 | O=C(/C=C/c1cc(CN2CCOCC2)c(O)c2ncccc12)c1cc(CN2CCOCC2)c(O)c2ncccc12 | 21.7% (inactive)
30 | COc1cc(-c2nc3ccccc3[nH]2)ccc1OCC(=O)N=Nc1c(O)[nH]c2ccc(Cl)cc12 | -83.6% (active)
31 | COc1ccc(-n2nc(C)c3c(Nc4ccc(NC(=O)Nc5cc(C(F)(F)F)ccc5F)cc4)ncnc32)cc1 | 22% (inactive)
32 | COc1cc(-c2nc3cc(Cl)c(Cl)cc3[nH]2)ccc1OCC(=O)N=Nc1c(O)[nH]c2ccccc12 | -75.6% (active)
33 | CN(C)CCN1C(=O)c2cccc3c(N)ccc(c23)C1=O | 15.9% (inactive)
34 | Cc1nc2ccccc2n1C(=O)C[C@@H]1NC(=S)NC1=O | 92.5% (inactive)
35 | CCN(CC)c1ccc(-c2cc(-c3cc(OC)c(OC)c(OC)c3)nc(N3CCOCC3)c2C#N)cc1 | 10.5% (inactive)
